# Rows were chosen to be rich in hits. Some 2.3% of all compounds tested hit in one or more screens of this group.
# DENV2 CPE – inhibitors of DENV2 cytopathic effect, primary screen, cell-based, plate reader, single concentration; 350,000 compounds, 1.7% hits; DENV2-infected cells, cytopathic effect rescue; CPE inhibition, % at 9.99 µM; in the data active means CPE inhibition above about 20%, passing the limit was not always enough; inconclusive means no clear call, values can overlap the other calls; tested in BHK-21 cells;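 further: 0% = median of neutral control wells and 100% = median of positive control wells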
# SIRT5 inh – SIRT5 desuccinylase inhibitors, primary screen, biochemical, fluorescence imaging, single point, set 5. NAD-dependent protein deacylase sirtuin-5, mitochondrial (Homo sapiens), Q9NXA8. inhibition, % at 15 µM. 330,000 compounds, 1.1% hits. Purified SirT5, succinyl-peptide AMC, trypsin-coupled fluorescence; in the data active means inhibition above about 15%; inconclusive means no clear call, values can overlap the other calls
# PDI turbidity – inhibitors of human PDI, primary screen, biochemical, turbidity, single point, plate reader; 350,000 compounds, 0.052% hits; inhibition, % at 10 µM; PDI insulin aggregation turbidity, A650, 90 min;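 active means mean inhibition across replicates of 30% or more, whatever share of single replicates reach that level; inconclusive means mean inhibition below 30% while every single replicate reaches 30%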
# ERp5 inh – inhibitors of ERp5-driven insulin aggregation, primary screen, biochemical, turbidity, absorbance 650 nm, single point; 90 min; inhibition, % at 9.99 µM; AID 651711, 2012; 350,000 compounds, 0.05% hits; Protein disulfide-isomerase A6 (Homo sapiens), Q15084;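 active means mean replicate inhibition above about 25%, with every replicate also reaching it, limit read from the data, passing the limit was not always enough; inconclusive means only one of those two criteria met; inactive means neither criterion met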
# Rtt109 HAT inh – inhibitors of C. albicans Rtt109/Vps75 HAT, primary screen, biochemical, ThioGlo CoA-SH fluorescence, plate reader; Histone acetyltransferase RTT109 (Candida albicans (strain SC5314 / ATCC MYA-2876)), …; purified Rtt109/Vps75, 4 h; inhibition, % at 34.9 µM; 330,000 compounds, 0.16% hits;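 active means inhibition of at least 50% in every replicate; inconclusive means best replicate reaches 50% inhibition but some replicates fall short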
# Target sequence (Q5AAJ8 whole entry, looked up): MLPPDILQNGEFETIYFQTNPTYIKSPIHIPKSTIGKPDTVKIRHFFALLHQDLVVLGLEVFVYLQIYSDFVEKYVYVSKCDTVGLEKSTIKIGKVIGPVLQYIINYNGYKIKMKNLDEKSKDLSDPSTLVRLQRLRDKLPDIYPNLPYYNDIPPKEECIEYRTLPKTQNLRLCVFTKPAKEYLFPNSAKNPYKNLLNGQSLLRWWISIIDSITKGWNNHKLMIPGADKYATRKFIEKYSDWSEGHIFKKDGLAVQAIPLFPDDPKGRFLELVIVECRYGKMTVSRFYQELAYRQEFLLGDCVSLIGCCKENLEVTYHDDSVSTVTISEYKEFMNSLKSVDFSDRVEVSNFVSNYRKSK
# Starred values were filed as active, the others as inactive; ? = inconclusive; · = not tested or not shown.
SMILES,DENV2 CPE,SIRT5 inh,PDI turbidity,ERp5 inh,Rtt109 HAT inh
Cc1cccc(S(=O)(=O)N2CCCCN3[C@H](CO)[C@@H](c4ccc(-c5ccccc5)cc4)[C@@H]3C2)c1,1,16*,·,-2,·
C[C@@H]1CN([C@@H](C)CO)C(=O)c2cc(NC(=O)Nc3ccc(C(F)(F)F)cc3)ccc2O[C@@H](C)CCCCO[C@@H]1CN(C)Cc1ccccc1,127*,3,·,-4,·
COc1ccc(S(=O)(=O)Nc2ccc3c(c2)CC(=O)N([C@@H](C)CO)C[C@H](C)[C@H](CN(C)Cc2ccc4c(c2)OCO4)O3)cc1,28*,4,·,4,·
Cc1noc(C)c1S(=O)(=O)Nc1ccc2c(c1)C(=O)N([C@@H](C)CO)C[C@H](C)[C@@H](CN(C)Cc1ccc(C(=O)Nc3ccccc3N)cc1)O2,14,1,·,0,·
O=C(C1CC1)N1[C@H](CO)[C@@H]2c3ccccc3NC[C@@H]21,·,5,·,-2,·
CCc1ccccc1N(C(=O)c1ccco1)C(C(=O)NC1CCCC1)c1cccnc1 (configuration not stated),54*,-5,-1,8,24
CCOc1cccc(C=NNc2ccc(S(=O)(=O)Nc3ccccc3C(=O)O)cc2[N+](=O)[O-])c1O,2,8,4,-6,-3
O=C1[C@H](Cc2ccccc2)NCC=CC[C@H](c2ccc(Cl)cc2)N1Cc1ccc(Cl)cc1,2,·,-2,-3,4
COCCn1c(C)cc(C(=O)CSc2nc3ccccc3c(=O)n2Cc2ccco2)c1C,23*,-5,-3,6,13
CC1(C)CC(=O)c2cc(C(=O)NCc3ccco3)c(=O)n(-c3ccccc3)c2C1,·,·,-5,·,4
Cc1c(C)c2cc(Cl)c(OCC(=O)NCCCN3CCCC3=O)cc2oc1=O,44*,·,-1,-1,·
N#C/C(=C\c1c(Cl)cccc1Cl)c1nn(-c2ccccc2)c(-n2cccc2)c1C#N,-5,-3,-1,0,56*
C[C@@H]1CN([C@H](C)CO)C(=O)c2cccc(NC(=O)Nc3cccc4ccccc34)c2O[C@@H]1CN(C)C(=O)Nc1ccc(C(F)(F)F)cc1,?,7,·,42*,·
Cc1cn(CC(=O)NCc2ccccc2)c(=O)[nH]c1=O,-1,20*,6,1,7
CCCc1cn(CC[C@H]2CC[C@@H](NC(=O)C3CCCC3)[C@H](CO)O2)nn1,-9,3,·,0,·
CC(=O)N(c1ccc2oc(=O)sc2c1)S(=O)(=O)c1cccc2cccnc12,2,-1,10,1,135*
Cc1cc(C)n(CCNC(=O)CCc2nnc(CCc3ccccc3)o2)n1,-4,15*,-3,-1,-6
CS(=O)(=O)Nc1ccc2c(c1)[C@H]1C[C@H](CC(=O)NCc3cccnc3)O[C@@H](CO)[C@H]1O2,3,-1,·,0,·
C[C@H]1CCCCO[C@H](CN(C)Cc2ccncc2)[C@@H](C)CN([C@@H](C)CO)C(=O)c2cc(NC(=O)Nc3ccc(F)cc3)ccc2O1,-6,·,·,·,·
CNC[C@H]1Oc2ccc(NC(=O)Nc3ccc(C(F)(F)F)cc3)cc2CC(=O)N([C@H](C)CO)C[C@@H]1C,-7,-10,·,11,·
C[C@H](CO)N1C[C@H](C)[C@@H](CN(C)CC2CC2)Oc2ccc(NC(=O)C3CCCCC3)cc2CC1=O,?,1,·,-4,·
Cc1ccc(CCNC(=O)CCS(=O)(=O)Cc2ccc(C)cc2)cc1,-4,-1,-2,4,3
CCOC(=O)N1CCC(NS(=O)(=O)c2ccc(C#N)cc2)CC1,47*,·,7,2,12
C[C@@H](NC(=O)C[C@H]1C[C@@H]2c3cc(NC(=O)C4CCC4)ccc3O[C@@H]2[C@H](CO)O1)c1ccccc1,-4,1,·,8,·
COc1cccc(C(=O)Nc2ccc3c(c2)C(=O)N(C)C[C@@H](OC)[C@@H](C)CN(CCc2ccccc2)[C@@H](C)CO3)c1,5,15*,·,3,·
SMILES,DENV2 CPE,SIRT5 inh,PDI turbidity,ERp5 inh,Rtt109 HAT inh
C[C@@H]1CCCCO[C@@H](CN(C)Cc2ccc(C(F)(F)F)cc2)[C@H](C)CN([C@H](C)CO)C(=O)c2cc(NC(=O)Nc3ccc(F)cc3)ccc2O1,3,0,·,0,·
C[C@@H]1CCCCO[C@H](CN(C)CC2CC2)[C@@H](C)CN([C@@H](C)CO)C(=O)c2cc(NS(=O)(=O)c3ccc(F)cc3)ccc2O1,5,-1,·,-4,·
C[C@H]1CN([C@@H](C)CO)S(=O)(=O)c2ccc(-c3cccc(F)c3)cc2O[C@@H]1CN(C)S(=O)(=O)c1ccc(F)cc1,4,18*,·,3,·
CCCc1nn2c(=O)cc(CSCC(=O)Nc3ccc(C)cc3)nc2s1,9,36*,8,3,6
Cc1ccc(-c2csc3nc(CN(C)Cc4ccccc4)[nH]c(=O)c23)cc1,·,0,1,-1,6
C[C@H](CO)N1C[C@H](C)[C@@H](CN(C)Cc2ccc(C(=O)O)cc2)OCCCC[C@H](C)Oc2ccc(NS(=O)(=O)c3ccc(Cl)cc3)cc2C1=O,?,-3,·,2,·
CC(=O)Nc1ccc(NC(=O)CSc2nc(=O)n3cccc(C)c3n2)cc1,7,0,32*,8,6
COc1ccc(-c2nc3c(C)cc(Br)cn3c2Cc2ccccc2)cc1OC,-15,-3,·,0,·
Cc1cccc(C(=O)N2CCC(=O)N(C(COCc3ccc(Cl)cc3)Cc3ccccc3)CC2)c1 (configuration not stated),1,-2,8,0,6
C[C@H](CO)N1C[C@H](C)[C@H](CN(C)C(=O)Nc2ccccc2)Oc2ccc(NC(=O)CCCCCC(=O)Nc3ccccc3N)cc2C1=O,52*,-4,·,5,·
Cc1cc(N2CCN(C)CC2)nc2ccc(NC(=S)N3CCCCC3)cc12,4,-1,1,3,6
COc1cc(-c2cc(N3C(=O)Nc4ccccc4N3O)n[nH]2)cc(OC)c1OC,·,·,-1,·,·
C[C@H](CO)N1C[C@H](C)[C@H](CN(C)C(=O)Nc2ccccc2C(F)(F)F)OCc2cnnn2CCCC1=O,-3,16*,·,1,·
COc1cccc(OCc2ccc(Cn3nc(NC(=O)NCCc4ccc(OC)c(OC)c4)c4ccccc43)cc2)c1,-2,35*,-39,-7,·
O=C(CN1CCOCC1)N[C@H]1CC[C@@H](CCNC(=O)C2CCC2)O[C@H]1CO,5,1,·,-2,·
C/C=C/c1cnc2c(c1)C(=O)N([C@@H](C)CO)C[C@@H](C)[C@H](CN(C)C(=O)Cc1ccccc1)O2,2,-1,·,-4,·
O=C1c2ccccc2C(=O)N1Cc1ccccn1,1,-6,9,-1,-25
O=C(C[C@H]1CC[C@H]2[C@@H](COC[C@@H](O)CN2C(=O)Nc2ccccc2)O1)NC1Cc2ccccc2C1,3,-3,·,4,·

# Screening results deposited in PubChem BioAssay by Broad Institute.
